Screens from PubChem.
Cycloheximide cs: affects cycloheximide protein synthesis inhibition readout, counter-screen | cell reporter, cycloheximide protein synthesis inhibition counterscreen | max response, % | 300,000 tested, 12% active | AID 2314; in the data active means max response mostly above about 13%, no sharp cut-off; inactive means mostly below about 14%; further: read at 38.3 µM for the half of the compounds with a filed dose; 0% is about no effect
Pf growth 48h: P. falciparum growth inhibition at 48 hours (one generation); P. falciparum luciferase growth in erythrocytes, 48 h; Potency, µM (doses to about 28.7 µM), without a hit: at the highest dose activity change, negative = inhibition, usual class: inhibitors; 310,000 tested, 5.9% active; further: potency means the concentration at half of the fitted maximal effect; on the % scale 0 is the no-effect control and ±100 the full control effect
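Cell-based growth assay: transgenic P. falciparum expressing firefly luciferase, cultured in red cells within RPMI 1640 containing 0.5% w/v Albumax, 24 mM bicarbonate and gentamycin. A drop in luciferase activity indicates inhibition.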
Shiga inhibitor: blocks Shiga toxin action in Vero cells; 290,000 tested, 9.2% active; inhibition, % at 38.7 µM; Vero cells, Shiga toxin protein synthesis inhibition reporter; AID 2315; in the data active means inhibition mostly above about 28%, no sharp cut-off; inactive means mostly below about 43%; further: 0% is about no effect
Sm TGR block: inhibitors of Schistosoma mansoni thioredoxin glutathione reductase; Q962Y6; purified TGR, DTNB reduction, TNB absorbance 405 nm; Potency, µM (titrated, usually from 114 µM), inactives show at the top dose activity change, negative = inhibition, hits mostly inhibitors; 360,000 tested, 3% active; AID 485364; further: potency means the concentration at half of the fitted maximal effect; on the % scale 0 is the no-effect control and ±100 the full control effect; nearly all actives have a fitted effect of over 60% in size
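First, TGR (20 nM dispensed) and NADPH were mixed with compound. Second, a 15 min room-temperature incubation followed. Third, further NADPH and then DTNB were added to start the reaction. Finally, TNB absorbance was monitored kinetically.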
NS1 function inh: inhibitors of influenza NS1 protein function. Potency, µM (titrated, usually from 46.1 µM), inactives show top-dose activity, positive = more growth. 270,000 tested, 0.4% active. AID 2326; calls by dose curve; further: potency means the concentration at half of the fitted maximal effect; actives are rising curves; nearly all actives have a fitted effect of over 50% in size
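OD600 was taken as the measure of yeast growth restored by compound in an NS1-expressing S. cerevisiae strain. Cells had been washed out of glucose medium and diluted 1:100 into galactose -URA medium, pH 6.0.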
Pf growth 96h: P. falciparum growth inhibition at 96 hours; Potency, µM (highest dose often 28.7 µM), for inactives: at the highest dose activity change, negative = inhibition, usual class: inhibitors; AID 504834; P. falciparum luciferase reporter growth, 96 h; 320,000 tested, 6.9% active; further: potency means the concentration at half of the fitted maximal effect; on the % scale 0 is the no-effect control and ±100 the full control effect
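Erythrocytes infected with luciferase-expressing P. falciparum were dispensed at 2% hematocrit and 0.05% parasitemia (final), then incubated with compounds 96 hours at 37 C in 5% CO2. Luminescence after detection reagent addition reported growth.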
Starred values were filed as active, the others as inactive; u = inconclusive; x = no result shown; [ ] = another dose, or the depositor's remark. Compounds with a hit are over-represented: about 21% of the library has one in this group of screens. Unless noted, the call rests on the fitted dose curve; in most records, active means well fitted curve in the direction sought with a large enough effect; inconclusive means small, poorly fitted or top-dose-only effect, or another doubt; inactive means no such curve, though single readings can be large; an effect the other way counts as inactive or inconclusive.

SMILES | Cycloheximide cs | Pf growth 48h | Shiga inhibitor | Sm TGR block | NS1 function inh | Pf growth 96h
Cc1cccc(C(=O)NCC(c2ccco2)N(C)C)c1 (configuration not stated) | 6 | -12% | 7 | -19% | x | 38%
Fc1ccc2[nH]c3c(Cl)ncnc3c2c1 | -7 | 6% | -3 | 0% | -34% | -37%
Cc1cc(C)c(C)c(S(=O)(=O)Nc2ccc(OCC(=O)O)cc2)c1C | 1 | x | -4 | -7% | 8% | u
COC(=O)c1sc2ccccc2c1NC(=O)c1ccc(S(=O)(=O)N2CCC(C)CC2)cc1 | -2 | 5% | -12 | -11% | 25% | u
O=C(Nc1cccc(NC(=O)c2ccc(-c3ccc(Br)cc3)o2)c1)c1ccco1 | 38* | 9.3µM* | 92* | -11% | 22% | u
CCOC(=O)C(=O)Nc1nnc(C2CCCCC2)s1 | 8 | 23% | 13 | -18% | -57% | x
CC(C)c1nc2ccc(C(=O)Nc3ccccc3F)cc2o1 | x | x | x | -2% | x | x
COc1ccc(CNCCC(c2ccccc2)C2CCOC(C)(C)C2)cc1 (configuration not stated) | -6 | u | 8 | 12% | x | u
CCOc1ccc(N2C(=O)CC(n3ccc(C)n3)C2=O)cc1 (configuration not stated) | -3 | 10% | -2 | 3% | -2% | -2%
Cc1ccc2c(c1)cc1c(=O)n(CC(=O)NC(C)CCc3ccccc3)nc(C)n12 (configuration not stated) | x | x | x | 4% | x | x
Cc1cccc(-c2nnc(SCC(=O)N3CCCC3)o2)c1 | 19* | 108% | 93* | -3% | -1% | -11%
COc1ccc(N(C)C(=O)Cn2cc(S(=O)(=O)N3CCN(c4ccccc4F)CC3)c3ccccc3c2=O)c(OC)c1 | x | x | x | 5% | x | x
O=C(Nc1ccc(C(=O)N2CCCCC2)cc1)C1CCCCC1 | -5 | 14% | 1 | 1% | 0% | u
COc1cccc(N(CC(=O)NCC2CCCO2)C(=O)CCC(=O)Nc2nccs2)c1 (configuration not stated) | 0 | u | -12 | 6% | 1% | 48%
O=C(CSc1nc2ccc(Nc3nc(N4CCOCC4)nc(N4CCOCC4)n3)cc2s1)Nc1ccccc1F | 1 | u | -2 | -17% | 12% | 10µM*
Cc1ccc(/C=C2\SC(=S)N(/N=C/c3cc([N+](=O)[O-])ccc3O)C2=O)o1 | 19* | u | 24 | 8.9µM* | x | u
NS(=O)(=O)c1ccc(CCNC(=O)C2CCCN(S(=O)(=O)c3cccnc3)C2)cc1 (configuration not stated) | -7 | x | 2 | -29% | -4% | 7.4µM*
NC(=O)c1ccc(-n2nnnc2SCc2ccccc2)cc1 | 6 | 1% | 3 | 0% | 4% | -2%
Cc1cc(C)n(CC(=O)N/N=C/c2cccs2)n1 | 40* | -15% | 79* | 12% | 24% | 6%
COc1ccc(CCN2CN(S(=O)(=O)c3ccccc3)c3nc4ccccc4nc32)cc1 | 2 | 12µM* | -10 | -1% | 11% | 10µM*
Cc1ccc2c(CN3CCN(S(=O)(=O)/C=C/c4ccccc4)CC3)cc(=O)oc2c1 | 2 | u | -4 | -3% | u | 9.3µM*
CCOc1ccc(S(=O)(=O)N(CC(=O)Nc2cccnc2)c2ccc(F)cc2)cc1 | -4 | 19% | -12 | 7% | -1% | 5.9µM*
Cc1ccc2nc(NS(=O)(=O)c3cn(C)nc3C)sc2c1 | 3 | u | -16 | 4% | 10% | 35%
COc1ccc(/C=N\NC(=O)c2cc(O)c(O)c(O)c2)cc1COc1ccc(C(=O)OCC(C)C)cc1 | 6 | 2.9µM* | 30 | -34% | 6% | u
COc1cc(/C=N/NC(=O)CC2(C)OCCO2)cc(Br)c1O | 4 | 7% | 2 | -9% | x | 17%
SMILES | Cycloheximide cs | Pf growth 48h | Shiga inhibitor | Sm TGR block | NS1 function inh | Pf growth 96h
CC1CCc2onc(C(=O)N3CCN(c4ccc(Cl)cc4)CC3)c2C1 (configuration not stated) | x | x | x | 6% | x | x
OCC#Cc1cnc2ccccc2c1 | 26* | 35% | 21 | -2% | -5% | u
CCOc1ccc(/C=N/NC(=O)c2ccc(Cn3cc([N+](=O)[O-])cn3)o2)cc1 | 23* | 1% | 51* | 4% | 5% | u
CCOc1ccc(NC(=O)c2cnccn2)cc1 | 18* | 101% | 18* | 89µM* | -6% | 27%
COC(=O)c1sccc1S(=O)(=O)N1CCN(c2ccccc2)CC1 | x | x | x | 30% | x | x
CCN1CCN(c2nc3c(C)cccn3c(=O)c2C=C(C#N)C#N)CC1 | 8 | 15% | 6 | 1% | -1% | 1%
COc1ccc(OCC(=O)NC2CC(=O)N(c3ccc4c(c3)OCCO4)C2)cc1 (configuration not stated) | x | x | x | 2% | x | x
COc1ccc(-c2nnc(SCC(=O)N3CCCCC3)o2)c(OC)c1 | 30* | 12% | 25 | 3% | 0% | u
CCOc1ccc(NC(=O)Cn2c(C)cc3ccccc3c2=O)cc1 | x | x | x | 13% | x | x
CC(C)CN(CCNC(=O)c1cn(C)c2ccc(S(=O)(=O)N3CCCC3)cc2c1=O)CC(C)C | -13 | -2% | 24 | 3% | 2% | 9.3µM*
CCOc1nc(C)ccc1-c1noc(-c2ccccn2)n1 | 26* | 8% | 34 | 1% | -30% | -7%
Cc1cccc(-c2nn(C(=S)Nc3ccccc3)cc2-c2ccnc3ccccc23)n1 | 14 | x | 2 | x | x | x
N#CC(=C=[N-])c1nc2ccccc2nc1-[n+]1cccc(NC(=O)c2cccs2)c1 | -2 | -10% | -23 | 40µM* | -2% | -4%
CCc1ccc(-c2nc(CS(=O)CC(=O)NCc3cccnc3)c(C)o2)cc1 (configuration not stated) | 18* | 43% | 16 | 40µM* | u | -10%
COc1ccc(Cc2nc3ccccc3n2Cc2ccccc2C)cc1 | x | x | x | 1% | x | x
N/C(Cc1ccc([N+](=O)[O-])cc1)=N\OC(=O)c1ccc(Br)cc1 | 9 | u | 13 | 3% | -47% | 16%
CC(=O)NS(=O)(=O)c1ccc2c(c1)C(=O)c1cc(S(=O)(=O)NC(C)=O)ccc1-2 | 4 | 2% | x | -9% | 19% | 7%
Cc1ccc(OCC(=O)N(c2ccc(C)cc2)S(=O)(=O)c2ccc(Cl)cc2)cc1 | x | x | x | 0% | x | x
Cc1ccc(-c2cc(C(=O)NCCc3ccc(S(N)(=O)=O)cc3)c3ccccc3n2)cc1 | 17* | u | 41 | x | -1% | u
